Experimental findings from PubChem BioAssay are described below.

Activity calls are given as the source filed them.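 Rule for the calls, unless noted: active = inhibition above 20% together with a positive visual image hit; inconclusive = visual image hit but inhibition not above 20%; inactive = no visual image hit.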

The inhibition is the relative decrease from the control value, in per cent.

The nature of assay [1]: inhibitors of TNFa-induced NFkB p65 translocation, primary screen, imaging, HUVEC, MLSMR starter and 10KST1 sets (AID 438).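 For inhibition: signal is the nuclear over cytoplasmic p65 intensity ratio per well.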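 Note: compound added about 3h40 before a 20 min TNFalpha stimulation.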 The following applies: HUVEC TNFa-induced p65 nuclear translocation; cell count: measured here: nuclei count (cytotoxicity indicator), at 2.08 µM; inhibition: at 2 µM, stronger effect = higher value, 0% TNFa-plus-vehicle, 100% no-TNFa wells.
The nature of assay [2]: reduction of polyQ htt aggregates in cells – imaging, exon1htt(103Q)mCFP cells, high-content imaging, primary screen (AID 483;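 active = visual image review flags a hit and inhibition of aggregation exceeds 20%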;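 note: compound exposure lasted 3 days before fixation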;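 for nuclei count: percent of the per-plate median nuclei count of sample wells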). Particulars: exon1htt(103Q)mCFP cell line, aggregate imaging, at 2 µM; inhibition of aggregation: stronger effect = higher value; nuclei count: measured here: cell count, toxicity.
Assay [3] in a line: endothelial E-selectin expression blockers – imaging, HUVEC, immunofluorescence, MLSMR starter and 10KST1 sets, primary screen (AID 487;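 active = visually confirmed hit in the image check and inhibition above 20%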;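 for inhibition: signal is fraction of cell area covered by stained E-selectin grains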;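 for nuclei count: 100% = median nuclei count of all wells on the same plate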). The following applies: HUVEC TNFalpha-induced E-selectin immunofluorescence imaging, at 2 µM; inhibition: stronger effect = higher value; nuclei count: measured here: cell number, toxicity.
Assay [4] addresses Voltage-gated potassium channel subunit beta-2 (Rattus norvegicus) (UniProt P62483). The assay can be described thus: inhibitors of rat Kvbeta2 reductase activity – biochemical, NADPH fluorescence, primary screen (AID 622;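 active = fluorescence slope higher than the sample average by over 3 SD, cut at about -0.22 in these data, passing the limit was not always enough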;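 note: slope of raw intensity against log time taken from 70 to 1610 s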). The following applies: recombinant KvBeta, 4-cyanobenzaldehyde reduction, at 10 µM, stronger effect = higher value.
For assay [5] the target is unchanged. The assay can be described thus: enhancers of rat Kvbeta2 NADPH turnover – biochemical, NADPH fluorescence, primary screen (AID 623;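 active = NADPH fluorescence slope more negative than the mean of all samples by about 3 SD, 99.7% confidence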;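 note: fluorescence intensity change per second fitted from 20 to 320 s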). The following applies: Recombinant KvBeta, NADPH fluorescence decrease slope, 10 min; at 10 µM; stronger effect = lower value.
The target of assay [6] is Alpha-2C adrenergic receptor (Homo sapiens) (UniProt P18825). The assay can be described thus: compounds altering alpha2C-coupled GIRK flux – cell-based, HEK293 alpha2C/GIRK1/2, thallium flux, primary screen (AID 624;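 active = fluorescence slope after compound addition differing from the mean of all screened samples at 99.7% confidence, in either direction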;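 note: slope of fluorescence ratio to pre-addition baseline per second over 15 to 24 s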). Particulars: thallium flux BTC fluorescence, at 10 µM, actives lie on both sides.
Assay [7] in a line: blockers of RIG-like receptor reporter activation – cell-based, Sendai virus stimulus, luciferase, 10K MLSCN set, TLR/RLR signaling modifier project, primary screen (AID 602276;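 active = inhibition at or above 50% at 10 µM; inactive = inhibition below 50%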;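 note: firefly luciferase from ISG56 promoter only with Renilla not read in this screen; 0% = Sendai virus plus DMSO and 100% = medium plus DMSO without virus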). Particulars: HEK293 RL24 IRF3 luciferase reporter, at 10 µM, stronger effect = higher value. (Reporter assays use an easily measured gene product as a stand-in for the process of interest.)
Assay [8] is described as follows: TLR3 IRF3 reporter activation blockers – cell-based, poly I:C stimulus, luciferase, 10K MLSCN set, primary screen (AID 602277;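 active = inhibition of the reporter signal at or above 50%; inactive = inhibition below 50%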). The following applies: HEK293-TLR3 RL24 IRF3 luciferase reporter, at 10 µM, stronger effect = higher value.

Sequence of Alpha-2C adrenergic receptor (Homo sapiens) (P18825 whole entry, looked up): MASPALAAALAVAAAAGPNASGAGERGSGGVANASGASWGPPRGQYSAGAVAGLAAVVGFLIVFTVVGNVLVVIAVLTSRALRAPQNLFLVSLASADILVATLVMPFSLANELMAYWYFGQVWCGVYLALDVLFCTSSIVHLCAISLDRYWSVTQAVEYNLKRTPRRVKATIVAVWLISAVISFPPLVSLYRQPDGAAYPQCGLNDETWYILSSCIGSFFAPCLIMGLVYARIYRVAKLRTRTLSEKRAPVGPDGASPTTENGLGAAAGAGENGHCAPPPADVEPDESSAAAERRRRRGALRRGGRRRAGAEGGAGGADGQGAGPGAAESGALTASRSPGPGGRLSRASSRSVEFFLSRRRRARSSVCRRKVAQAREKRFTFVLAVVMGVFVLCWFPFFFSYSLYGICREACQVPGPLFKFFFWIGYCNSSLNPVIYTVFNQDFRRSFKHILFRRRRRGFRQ
Sequence of Voltage-gated potassium channel subunit beta-2 (Rattus norvegicus) (P62483 whole entry, looked up): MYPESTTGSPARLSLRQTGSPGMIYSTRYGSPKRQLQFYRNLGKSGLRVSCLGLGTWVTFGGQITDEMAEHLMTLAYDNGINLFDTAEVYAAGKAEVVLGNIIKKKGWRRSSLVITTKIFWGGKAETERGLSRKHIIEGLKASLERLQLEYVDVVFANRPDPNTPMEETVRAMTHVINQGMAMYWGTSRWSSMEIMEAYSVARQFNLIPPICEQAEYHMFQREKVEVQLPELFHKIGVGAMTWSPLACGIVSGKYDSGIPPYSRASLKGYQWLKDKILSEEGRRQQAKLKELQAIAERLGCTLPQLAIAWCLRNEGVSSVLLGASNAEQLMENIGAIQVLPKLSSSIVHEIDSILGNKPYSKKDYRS

Turning to `c1ccc2oc(SCc3cn4ccccc4n3)nc2c1`, in assay [1], the cell count amounted to 612. Also, the inhibition in assay [1] is 12.6% (inactive); in assay [3] it was -30.4% (inactive); in assay [7], -46.4% (inactive); in assay [8] it was -151% (inactive). For the same molecule, in assay [2], the inhibition of aggregation was 16.1% (inactive). The results for the nuclei count in assay [2] and in assay [3] were 99.8% and 132%, respectively. The fluorescence slope in assay [4] was -0.506 (inactive). Moreover, in assay [5], the NADPH fluorescence slope is -4.1e-05 (inactive). Moreover, in assay [6], the slope is 0.00508 (inactive).
As for `Cc1nnc(SCC(=O)N2CCN(S(=O)(=O)c3ccccc3)CC2)[nH]c1=O`, the cell count in assay [1] was 711. Also, the inhibition is 9.4% (inactive) in assay [1], -39.5% (inactive) in assay [3], 3.92% (inactive) in assay [7] and 13.4% (inactive) in assay [8]. The inhibition of aggregation in assay [2] was 7.1% (inactive). The nuclei count in assay [2] came out at 103%; in assay [3] it was 127%. For the same molecule, the fluorescence slope in assay [4] was -0.509 (inactive). Also, in assay [5], the NADPH fluorescence slope was -6e-05 (inactive). In assay [6], the slope is 0.00552 (inactive).
On to `O=C(NCC1CCCO1)C1CCC(CNS(=O)(=O)c2ccccc2)CC1` (centres undefined), for which the cell count in assay [1] worked out at 341. The inhibition in assay [1] is 8.1% (inactive); in assay [3], -24.2% (inactive); in assay [7], 7.1% (inactive); in assay [8] it was 10.8% (inactive). In addition, the inhibition of aggregation in assay [2] was -6% (inactive). Moreover, the figures for the nuclei count in assay [2] and in assay [3] were 110% and 115%, respectively. In addition, the fluorescence slope in assay [4] is -0.499 (inactive). Also, the NADPH fluorescence slope in assay [5] is -4e-05 (inactive). Moreover, in assay [6], the slope was 0.00661 (inactive).
On to `CCCN1CC23C=CC(O2)C(C(=O)O)C3C1=O` (centres undefined), for which, in assay [1], the cell count came out at 833. Further, the inhibition is -8.7% (inactive) in assay [1], -58.4% (inactive) in assay [3], 6.27% (inactive) in assay [7] and 15.9% (inactive) in assay [8]. Moreover, in assay [2], the inhibition of aggregation was -27.3% (inactive). Also, the nuclei count in assay [2] was 109%; in assay [3], 124%. Further, the fluorescence slope in assay [4] is -0.518 (inactive). In addition, in assay [5], the NADPH fluorescence slope was -8.6e-07 (inactive). For the same molecule, the slope in assay [6] was 0.00688 (inactive).
Turning to `CCOC(=O)c1cc(NC(=O)SCC(=O)O)c(C)nc1C`, the cell count in assay [1] was found to be 762. Further, the inhibition was 5.1% (inactive) in assay [1], -99.8% (inactive) in assay [3], 7.76% (inactive) in assay [7] and 9.57% (inactive) in assay [8]. In assay [2], the inhibition of aggregation was -19.7% (inactive). Further, the nuclei count in assay [2] was found to be 111%; in assay [3] it was 128%. Moreover, the fluorescence slope in assay [4] was -0.484 (inactive). In assay [5], the NADPH fluorescence slope was -3.2e-05 (inactive). Further, the slope in assay [6] is 0.0071 (inactive).
In the case of `CC1CCCC(C)N1C(=O)CSc1nnc(-c2cccs2)o1` (centres undefined), the cell count in assay [1] turned out to be 400. Further, the inhibition in assay [1] was -14% (inactive); in assay [3], -9.9% (inactive); in assay [7], -27.4% (inactive); in assay [8] it was -68% (inactive). Further, the inhibition of aggregation in assay [2] was -29.6% (inactive). Further, the nuclei count is 114% in assay [2] and 101% in assay [3]. Besides, the fluorescence slope in assay [4] is -0.382 (inactive). For the same molecule, the NADPH fluorescence slope in assay [5] is -5.4e-05 (inactive). Moreover, the slope in assay [6] is 0.0042 (inactive).
Regarding `O=C(COC(=O)C1CC2C=CC1C2)Nc1ccc2c(c1)OC(F)(F)O2` (centres undefined), in assay [1], the cell count was 434. In addition, the inhibition in assay [1] was 9.3% (inactive); in assay [3], 11.1% (inactive); in assay [7], 15.9% (inactive); in assay [8], 20.1% (inactive). The inhibition of aggregation in assay [2] was 13.3% (inactive). The nuclei count in assay [2] worked out at 89.2%; in assay [3], 91.8%. Moreover, the fluorescence slope in assay [4] was -0.437 (inactive). In addition, in assay [5], the NADPH fluorescence slope was -6.4e-05 (inactive). The slope in assay [6] was 0.00772 (inactive).
With `COc1ccc(C(=O)Cn2nnc(-c3cccs3)n2)cc1`, the cell count in assay [1] stood at 368. Also, the inhibition was -7% (inactive) in assay [1], -0.6% (inactive) in assay [3], -2.35% (inactive) in assay [7] and -30.5% (inactive) in assay [8]. In addition, the inhibition of aggregation in assay [2] is 27.6% (inactive). For the same molecule, the nuclei count in assay [2] turned out to be 89.5%; in assay [3] it was 100%. Moreover, the fluorescence slope in assay [4] is -0.407 (inactive). Besides, in assay [5], the NADPH fluorescence slope was -4.9e-05 (inactive). The slope in assay [6] was 0.00512 (inactive).
Turning to `COc1ccc(CN(C(=O)CSc2nnc(-c3ccccc3F)o2)c2ccc(F)cc2)cc1`, the cell count in assay [1] amounted to 560. Besides, the inhibition in assay [1] is -14.3% (inactive); in assay [3], -118% (inactive); in assay [7], 8.03% (inactive); in assay [8], 9.3% (inactive). Also, the inhibition of aggregation in assay [2] is 15% (inactive). In addition, the nuclei count is 85.2% in assay [2] and 123% in assay [3]. In addition, the fluorescence slope in assay [4] was -0.421 (inactive). Besides, the NADPH fluorescence slope in assay [5] is -3.9e-05 (inactive). Besides, the slope in assay [6] was 0.0074 (inactive).
With `COc1ccccc1CNC(=O)CCNC(=O)Cn1ccc2ccccc2c1=O`, the cell count in assay [1] was determined as 749. The inhibition was -23.7% (inactive) in assay [1], -16.3% (inactive) in assay [3], 7.16% (inactive) in assay [7] and 6.29% (inactive) in assay [8]. Also, the inhibition of aggregation in assay [2] was 8.2% (inactive). In addition, the nuclei count in assay [2] was 107%; in assay [3], 116%. Moreover, the fluorescence slope in assay [4] is 0.0111 (inactive). In assay [5], the NADPH fluorescence slope is -1.6e-05 (inactive). In addition, the slope in assay [6] is 0.00394 (inactive).
`CCOC(=O)c1sc(Nc2nc3c(OC)cccc3s2)nc1C`: in assay [1], the cell count came to 435. Besides, the inhibition in assay [1] is 2.2% (inactive); in assay [3] it was -20.5% (inactive); in assay [7], -1.57% (inactive); in assay [8], -60.9% (inactive). Further, the inhibition of aggregation in assay [2] is -20.1% (inactive). The nuclei count in assay [2] was determined as 106%; in assay [3], 101%. For the same molecule, in assay [4], the fluorescence slope was -0.351 (inactive). Besides, the NADPH fluorescence slope in assay [5] is 2.5e-05 (inactive). For the same molecule, the slope in assay [6] is 0.00775 (inactive).
In the case of `CC(=O)NC(Cc1ccc(C)cc1)C(=O)NC1CCN(C(=O)c2cnccn2)CC1` (centres undefined), the cell count in assay [1] worked out at 740. For the same molecule, the inhibition in assay [1] was -1% (inactive); in assay [3] it was -42% (inactive); in assay [7] it was 13.8% (inactive); in assay [8], 9.87% (inactive). For the same molecule, the inhibition of aggregation in assay [2] is 22.2% (inactive). Besides, the values for the nuclei count in assay [2] and in assay [3] were 130% and 117%, respectively. Also, the fluorescence slope in assay [4] was -0.421 (inactive). In addition, the NADPH fluorescence slope in assay [5] was -1.5e-05 (inactive). Also, the slope in assay [6] was 0.00511 (inactive).
As for `CCOC(=O)C1=C(C)Nc2nnnn2C1c1ccc(OC)c(Br)c1` (centres undefined), in assay [1], the cell count worked out at 635. The inhibition is 5.8% (inactive) in assay [1], 2.7% (inactive) in assay [3], -20% (inactive) in assay [7] and -12.8% (inactive) in assay [8]. For the same molecule, in assay [2], the inhibition of aggregation was -8.3% (inactive). Also, the nuclei count was found to be 94.6% in assay [2] and 111% in assay [3]. For the same molecule, the fluorescence slope in assay [4] was -0.574 (inactive). The NADPH fluorescence slope in assay [5] was -1.5e-05 (inactive). The slope in assay [6] is 0.00761 (inactive).
In the case of `Cc1cccc(NC(=O)C2CCCN(C(=O)Nc3ccccc3)C2)c1C` (centres undefined), the cell count in assay [1] turned out to be 599. Further, the inhibition is -28.6% (inactive) in assay [1], -9.2% (inactive) in assay [3], 4% (inactive) in assay [7] and -12% (inactive) in assay [8]. Further, the inhibition of aggregation in assay [2] was -9.1% (inactive). Further, the values for the nuclei count in assay [2] and in assay [3] were 87.8% and 85.7%, respectively. Moreover, the fluorescence slope in assay [4] is -0.573 (inactive). Moreover, the NADPH fluorescence slope in assay [5] is 4.6e-05 (inactive). Besides, the slope in assay [6] was 0.00746 (inactive).
